{
  "source": "PubChem BioAssay AID463173",
  "about": "(ICCB-Longwood Screening Facility, Harvard Medical School, 2010)",
  "note": "In all, about 52,000 compounds went through this assay and about 1,700 (3.3%) were called active. Shown is part of a subset that was picked to be rich in actives. Values without a mark were called inactive. Cut-off read from the data, not from the text of the source: active = survival mostly below about 52% (no sharp cut-off); inactive = mostly above about 56%.",
  "data": [
    {"system": "Wild type", "assay": "S. aureus survival, RN4220 and DeltatarO strains – OD600, teichoic acid synthesis inhibitors, primary screen (AID 463173)", "settings": "S. aureus RN4220 wild type/DeltatarO growth, OD600, 18 h, active compounds read low, screened at 18.75 µg/mL (by protocol)", "values": [
      {"smiles": "N#Cc1c(N2CCOCC2)nc(N2CCOCC2)c2c1CCN(Cc1ccccc1)C2", "survival": "112%"},
      {"smiles": "Cc1ccc2oc(-c3cc(NC(=O)Cc4ccccc4)ccc3Cl)nc2c1", "survival": "70%"},
      {"smiles": "COc1ccc(Nc2oc(/C=C/c3ccccc3OC)nc2C#N)cc1", "survival": "86%"},
      {"smiles": "O=C1NC(=Nc2ccccc2)S/C1=C\\c1ccc(C(=O)O)cc1", "survival": "113%"},
      {"smiles": "Cc1nc(SCc2ccccc2Cl)c(C#N)c(C)c1C", "survival": "-2% (active)"},
      {"smiles": "Cc1ccc(NC(=O)C2CCN(c3nn4cc(-c5ccc(C)cc5)nc4s3)CC2)cc1", "survival": "60%"},
      {"smiles": "O=C(NCCc1ccccc1)c1cc(-c2ccc(Cl)cc2)on1", "survival": "101%"},
      {"smiles": "Cc1nc2sc(C(N)=O)c(N)c2c(-c2ccc(Br)cc2)c1C(=O)Nc1ccc(Cl)cc1", "survival": "-7% (active)"},
      {"smiles": "O=S(=O)(Nc1cccc(-c2ccc(N3CCCCCC3)nn2)c1)c1ccccc1", "survival": "1% (active)"},
      {"smiles": "COC(=O)c1sc2cccc(F)c2c1S(=O)(=O)Nc1ccc(N(C)C)cc1", "survival": "53%"},
      {"smiles": "COc1ccccc1C(=O)N(Cc1nc(-c2cccc(C)c2)no1)C(C)C", "survival": "56%"},
      {"smiles": "CCOc1ccc(NC(=O)c2cnn(-c3ccc(C)c(C)c3)c2C2CCN(C(=O)OC(C)(C)C)CC2)cc1", "survival": "89%"},
      {"smiles": "COc1cc(OC)c(NC(=O)Cn2cnc3c(nc4n3CCCCC4)c2=O)cc1Cl", "survival": "59%"},
      {"smiles": "COC(=O)c1cc2oc3ccccc3c2n1Cc1ccccc1Cl", "survival": "60%"},
      {"smiles": "c1ccc(C(c2cccs2)c2c[nH]c3ccccc23)cc1", "note": "(stereo unspecified)", "survival": "17%"},
      {"smiles": "O=C(CSc1nccn1Cc1ccc(F)cc1)NC1CCCC1", "survival": "68%"},
      {"smiles": "CCCC(=O)c1cc(F)c(N2CCOCC2)cc1C", "survival": "121%"},
      {"smiles": "CCC(C)NC(=O)Cn1c(=O)n(-c2cc(OC)cc(OC)c2)c(=O)c2ccccc21", "note": "(stereo unspecified)", "survival": "94%"},
      {"smiles": "Cc1ccc(-n2c(=O)c3cccnc3n2CC(=O)Nc2ccc(Br)cc2)cc1C", "survival": "57%"},
      {"smiles": "O=C(NC1CCCCC1)C(c1ccco1)N(C(=O)C1COc2ccccc2O1)c1cccc(F)c1", "note": "(stereo unspecified)", "survival": "132%"},
      {"smiles": "CCOc1ccccc1N(CC)C(=O)Nc1cn(C)c(=O)c2ccccc12", "survival": "78%"},
      {"smiles": "CC1CN(C(=O)C(C)Sc2nc(-c3ccccc3)cc(C(F)(F)F)n2)CC(C)O1", "note": "(stereo unspecified)", "survival": "101%"},
      {"smiles": "CC(=O)N1CCc2cc(S(=O)(=O)NC(CC(C)C)C(=O)NCCc3cccc(C)c3)ccc21", "note": "(stereo unspecified)", "survival": "76%"},
      {"smiles": "CC1CCCN(S(=O)(=O)c2cc3c4c(c2)CC(=O)N4CCC3)C1", "note": "(stereo unspecified)", "survival": "81%"},
      {"smiles": "CCOc1ccccc1-c1nnc(SCc2ccc(Cl)cc2)o1", "survival": "-14% (active)"},
      {"smiles": "Cc1ccc(C)n1-c1c(C(=O)NCC(C)c2ccccc2)sc2ncccc12", "note": "(stereo unspecified)", "survival": "73%"},
      {"smiles": "Cc1cc(C)cc(OC(C)C(=O)Nc2nonc2-c2ccc(Br)cc2)c1", "note": "(stereo unspecified)", "survival": "17% (active)"},
      {"smiles": "COc1ccc(NC(=O)c2ccco2)cc1NC(=O)c1ccc(C)c(C)c1", "survival": "69%"},
      {"smiles": "Cc1cc(C)c2sc(N3CCN(C(=O)c4ccc(N(C)C)cc4)CC3)nc2c1", "survival": "136%"},
      {"smiles": "COc1ccccc1CNC(=O)CCC1N=C2c3ccccc3N=C(SCc3ccc(C)cc3)N2C1=O", "note": "(stereo unspecified)", "survival": "118%"},
      {"smiles": "CC(C)C1N(c2ccccc2)CCN1c1ccccc1", "survival": "110%"},
      {"smiles": "Cc1ccc(NC(c2nnc(-c3ccccc3)o2)c2ccccc2F)c(Cl)c1", "note": "(stereo unspecified)", "survival": "91%"},
      {"smiles": "Cc1cccc(OC(=O)c2cc(-c3ccc(C)c(C)c3)on2)c1", "survival": "-7% (active)"},
      {"smiles": "CCC(C)NC(=O)CSc1c2c(nc3cc(Cl)ccc13)CCCC2", "note": "(stereo unspecified)", "survival": "82%"},
      {"smiles": "N#Cc1cc2cc3c(cc2nc1N1CCCN(C(=O)c2ccccc2)CC1)OCO3", "survival": "103%"},
      {"smiles": "CNS(=O)(=O)c1cn(CC(=O)Nc2ccc(C)cc2C)cc1S(=O)(=O)NC", "survival": "121%"},
      {"smiles": "COc1ccccc1OC(C)C(=O)Nc1cccc(-c2nc3ccccc3o2)c1", "note": "(stereo unspecified)", "survival": "3% (active)"},
      {"smiles": "Cc1c(-c2cccc(NC(=O)Nc3ccccc3)c2)nc2ncccn12", "survival": "64%"},
      {"smiles": "CCCSc1ncc(Cl)c(C(=O)Nc2scc(-c3ccc(C)cc3)c2C(=O)OCC)n1", "survival": "87%"},
      {"smiles": "O=C(Cn1cc(S(=O)(=O)N2CCN(c3ccccc3F)CC2)c2ccccc2c1=O)Nc1ccc(F)cc1Cl", "survival": "129%"},
      {"smiles": "Cc1ccccc1NC(=O)Cn1cc(S(=O)(=O)c2ccccc2)c(=O)c2ccccc21", "survival": "105%"},
      {"smiles": "O=C(NCc1ccccc1F)C(=O)NCC(c1ccco1)S(=O)(=O)c1ccccc1", "note": "(stereo unspecified)", "survival": "-6% (active)"},
      {"smiles": "CCC(C(=O)Nc1cc(C)ccc1OC)n1nnc(C(=O)OC)c1C(=O)OC", "note": "(stereo unspecified)", "survival": "89%"},
      {"smiles": "O=C(NCCc1ccc(Cl)cc1)C(=O)NCC(c1ccco1)S(=O)(=O)c1cccs1", "note": "(stereo unspecified)", "survival": "-3% (active)"},
      {"smiles": "CCOc1ccc(-n2c(=O)c3c(C)c(C)sc3n(Cc3ccccc3C)c2=O)cc1", "survival": "89%"},
      {"smiles": "CCC1CCCCN1C(=O)CSc1nc(-c2ccc(OC)c(OC)c2)cc(C(F)(F)F)n1", "note": "(stereo unspecified)", "survival": "-15% (active)"},
      {"smiles": "Cc1ccc(NC(=O)CSc2ncc3c(n2)-c2ccc(Cl)cc2N(C)S3(=O)=O)cc1F", "survival": "69%"},
      {"smiles": "CC(C)Cn1c(N2CCN(C(=O)Nc3ccc(Cl)cc3)CC2)nc2ccccc21", "survival": "99%"},
      {"smiles": "COc1ccc2cc(C(=O)NCc3ccc4c(c3)CCN4C(=O)c3ccc(C)cc3)[nH]c2c1", "survival": "84%"},
      {"smiles": "Cc1ccc2ccc3cc(C(=O)N4CCN(c5ccccc5F)CC4)nc3c2[nH]1", "survival": "78%"},
      {"smiles": "CCOc1ccc(NC(=O)CN(c2ccc(Cl)cc2C)S(=O)(=O)c2ccccc2)cc1", "survival": "77%"},
      {"smiles": "Cc1ccc(NCc2nc3ccccc3n2CCOc2ccccc2)cc1", "survival": "-20% (active)"},
      {"smiles": "Cc1ccc(-c2cc3ncc(C(=O)c4cc(Cl)c(C)cc4O)cn3n2)cc1", "survival": "91%"},
      {"smiles": "COc1ccc(NC(=O)Cc2ccc(NC(=O)N3CCCCc4ccccc43)cc2)c(OC)c1", "survival": "60%"},
      {"smiles": "Cc1ccc(-n2c(SCc3ccccc3F)nc3[nH]ncc3c2=O)cc1Cl", "survival": "77%"},
      {"smiles": "OCCNc1nc(-c2cccnc2)nc2ccccc12", "survival": "119%"}
    ]}
  ]
}
